High-throughput results deposited in PubChem by National Center for Advancing Translational Sciences (NCATS).
LASV entry inh: inhibitors of Lassa virus binding or cell entry; 300,000 tested, 1.2% active; Lassa virus pseudotype entry inhibition, cell reporter; Potency, µM (titrated, usually from 37.9 µM), usual class: inhibitors; calls by dose curve; tested in HEK293 cells; also: nearly all actives have a fitted effect of over 50% in size
HCMV inh: inhibitors of human cytomegalovirus. activity change, negative = inhibition, % at 57.5 µM. AID 1259415. 410,000 tested, 4.5% active. HFF cells, HCMV-luciferase reporter, 72 h; stronger effect = lower value; in the data active = activity change below about -60%; inconclusive = no clear call, values can overlap the other calls; inactive = above about -39%
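Steps: HFFs plated, 16 h 37C; compounds added; HCMV-luciferase added to MOI 1 PFU/cell; 72 h 37C; OneGlo reagent, 5 min room temperature; luminescence read, normalized to controls.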
HCV inhibitor: blocks hepatitis C virus | Huh7.5.1 HCVcc-Cre infection, luciferase reporter, 44 h | Potency, µM (series often up to 41.8 µM), hits mostly inhibitors | 340,000 tested, 3.4% active | AID 651820; active = well fitted inhibition curve with a large enough effect; inconclusive = small, poorly fitted or top-dose-only effect, or another doubt; inactive = no such curve, though single readings can be large or run the other way
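Cells seeded at 1,000/well and cultured 4 h, then compounds added followed by HCVcc-Cre virus (~0.5 moi). After 44 h further culture, luciferase substrate was added, plates held 15 min at room temperature, and luminescence read for 15 sec.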
FMDV inh: antivirals against foot and mouth disease virus | 410,000 tested, 1.2% active | FMDV antiviral cell-based qHTS | Potency, µM (highest dose often 57.9 µM), most hits filed as inhibitors; calls by dose curve; tested in HEK293T cells; also: read-out not given here; nearly all actives have a fitted effect of over 45% in size
Marburg entry inh: inhibitors of Marburg virus binding or cell entry; Marburg virus pseudotyped entry inhibition, cell reporter; 300,000 tested, 1.8% active; AID 540276; Potency, µM (highest dose often 37.8 µM), actives largely listed as inhibitors; calls by dose curve; tested in HEK293 cells
Hits are given with their value; i = inactive; ? = inconclusive; nt = not tested or not shown; ! = not active in a repeat; [ ] = dose if it differs, or a comment. A selection: hits, their analogues and other compounds. The true share with any hit is near 7.9%.

SMILES | LASV entry inh | HCMV inh | HCV inhibitor | FMDV inh | Marburg entry inh
CCCCCCCCCC(=O)N/N=C/c1ccc(C)s1 | 9.2µM | i | i | i | ?
Clc1cccc(-n2ncc3c(NCCCn4ccnc4)ncnc32)c1 | i | i | nt | i | nt
Cc1nn(C(C)C(=O)NCc2ccco2)c(C)c1[N+](=O)[O-] (stereo not given) | nt | i | i | i | nt
O=C(CC1CC1)N1CC(=O)N2[C@H](CO)[C@@H](c3ccc(Br)cc3)[C@@H]2C1 | nt | i | nt | nt | nt
C#CCOCCOCCOCCNc1nc(N2CCN(C(=O)CCCCCCCCCCNC(=O)[C@H]([C@@H](C)CC)n3cc(CCCCCN)nn3)CC2)nc(N2CCN(C(=O)CCCCCCCCCCNC(=O)[C@@H]([C@H](C)O)n3cc(C)nn3)CC2)n1 | nt | nt | i | ? | nt
CC(C)(C)C(=O)Nc1ccc(NC(=O)c2ccco2)nc1 | ? | -96 | i | 6.3µM | ?
O=C(NCCc1ccccc1)c1ccc(CSc2nc3ccncc3n2Cc2ccccc2)cc1 | ? | i | nt | i | i
COC(=O)c1ccccc1NC(=O)c1nc(S(=O)(=O)Cc2ccccc2F)ncc1Cl | i | i | nt | i | i
CN(C)CC/C=C1/c2ccccc2COc2ccccc21 | nt | nt | nt | i | nt
COc1cc(Nc2c3ccccc3nc3ccccc23)cc(OC)c1OC | ? | i | ? | i | 2.8µM
O=C(Nc1ccc(N2CCCCC2)cc1)c1ccc([N+](=O)[O-])o1 | ? | -96 | ? | i | ?
COc1ccc(F)cc1CN1CCN(c2ncnc3scc(-c4ccccc4)c23)CC1 | ? | -75.4 | ? | ? | ?
CN(CCc1ccccc1)C(=O)c1ccc(NC(=O)Cc2ccc(NC(=O)C3CCN(C(=O)c4ccccc4)CC3)cc2)cc1 | nt | -63 | i[8.37 µM] | i | nt
O=C(NC1CCCCCCC1)c1cc(COc2ccc3ncccc3c2)on1 | ? | ? | ? | 3.5µM | i
Cc1cc(C)c(NC(=O)CCn2c(=O)c3cccn3c3ccccc32)c(C)c1 | ? | i | nt | i | nt
O=C1CCN(Cc2ccccc2)C=C1c1ccc(Br)cc1 | nt | i | 10µM | i | nt
COc1ccc2[nH]c(=O)c(CN(CCO)S(=O)(=O)c3c(C)ccc4nsnc34)cc2c1 | i | i | i | i | i
CCc1cc2c(SCC(=O)NC3CCCC3)ncnc2s1 | nt | i | nt | i | nt
CN1CCN(C(=O)c2ccc(N3CC4ON=C(c5c(F)cccc5Cl)C4C3)cc2)CC1 (stereo not given) | nt | i | nt | nt | nt
CC(=O)c1c(NC(=O)c2ccccc2)[nH]c(-c2ccccc2)nc1=S | i | -84.2 | i | i | i
COc1ccc(C(=O)NCCc2c[nH]c3ccccc23)cc1S(=O)(=O)N1CCCCC1C (stereo not given) | ? | i | ? | i | ?
N#CCCn1c(=O)c(-c2ccc(F)cc2)nc2cnc(Oc3ccccc3)nc21 | nt | nt | nt | i | nt
CC#CCN1c2ccccc2[C@]23CCC(=O)N(Cc4cccc(C(F)(F)F)c4)C2=NC(C(=O)OC)=C(C(=O)OC)[C@H]13 | nt | nt | nt | nt | i
O=C(Nc1ccccc1)Nc1cc(Cl)cc(Cl)c1 | ? | -91 | ? | i | ?
CN(C/C=C/C#CC(C)(C)C)Cc1cccc2ccccc12 | nt | -80 | i | ? | nt
SMILES | LASV entry inh | HCMV inh | HCV inhibitor | FMDV inh | Marburg entry inh
Cc1ccc(-c2cnc(C3CC3)o2)cc1S(=O)(=O)Nc1cccc(C#N)c1 | i | -83.9 | nt | i | nt
CCSc1nc2ccccc2n1C(=O)/C=C\c1ccc(OC)c(OC)c1 | ? | -98 | 14µM | 13µM | 13µM
COc1cc(C(=O)OCC(C)=O)cc(NC(=O)c2ccco2)c1OC | nt | -69 | i | i | nt
Cc1ccc(NC2=C(NC(=O)c3ccccc3)C(=O)c3ccccc3C2=O)cc1Cl | ? | ? | ? | i | ?
Cc1ncc2c(c1CNC(=O)/C=C/c1cccs1)CCN(C(=O)C1CCCO1)C2 (stereo not given) | nt | nt | nt | i | nt
O=C(c1ccc(S(=O)(=O)NCc2ccco2)cc1)N1CCN(Cc2ccc3c(c2)OCO3)CC1 | ? | -68.4 | ? | i | i
O=C(N/N=C/c1cccnc1)C12CC3CC(CC(C3)C1)C2 | i | i | i | i | ?
COc1ccc(C(=O)Nc2ccc(C3=NNC(=O)CC3C)cc2NC(=O)c2ccc(OC)cc2)cc1 (stereo not given) | i | i | 10µM | i | ?
O=C(COc1cccc(NC(=O)c2cccc([N+](=O)[O-])c2)c1)c1ccc(F)cc1 | ? | i | ? | ? | ?
CC(C)CN(C)c1nc(N)c(C(=O)N=C(N)N)nc1Cl | nt | nt | nt | nt | 7.1µM
Cc1ccc(NC(=O)CN2c3cccc4cccc(c34)S2(=O)=O)cc1S(=O)(=O)N1CCOCC1 | i | i | 11.2µM | i | ?
COc1ccc(OCC(=O)N2CCc3c([nH]c4ccccc34)C2c2ccccn2)cc1 (stereo not given) | nt | -70.0 | i | i | nt
Cc1ccc(NC(=S)NCCc2c[nH]c3ccccc23)c(C)c1 | nt | -90 | ? | i | nt
C[C@]12C=CC(=O)C=C1CC[C@@H]1C2=CC[C@]2(C)[C@@H](C(=O)CN3CCN(c4cc(N5CCCC5)nc(N5CCCC5)n4)CC3)CC[C@@H]12 | i | ? | i | i | 5.6µM
COc1ccc(OC)c(NC(=O)[C@@H]2CCCN2C(=O)c2cccs2)c1 | ? | nt | i | i | i
COCCCNC(=O)Cn1c(=O)n(Cc2ccc(C(=O)NCc3ccc(C)cc3)cc2)c(=O)c2ccccc21 | i | i | nt | i | i
Oc1cccc(C=NNc2ccccn2)c1 | ? | i | i | i | i
CC(C)c1c(C(=O)NCc2ccncc2)cnn1-c1nccc(-c2cccs2)n1 | nt | nt | nt | i | nt
COc1cccc(CNS(=O)(=O)c2ccc3c(c2)CC(C)N3C(=O)C2CC2)c1 (stereo not given) | ? | ? | ? | i | i
C(=C\c1ccco1)/c1nc2ccccc2[nH]1 | nt | ? | i | i | nt
CCOC(=O)c1c(C)oc(=O)c(CC)c1O | nt | i | nt | i | nt
Cc1cc(Br)ccc1NC(=S)NCCc1ccccc1 | ? | -66 | i | i | i
CCc1ccccc1NC(=O)CCc1c(C)nn(-c2ccc(N3CCOCC3)nn2)c1C | i | -62! | i | i | nt
CC(=O)N1c2ccc(S(=O)(=O)N3CCC(C(=O)Nc4cc(C)ccn4)CC3)cc2CC1C (stereo not given) | nt | -69 | ? | ? | nt
CCOC(=O)c1c(C)oc2ccc(N(C(=O)c3ccncc3)S(=O)(=O)c3ccc(F)cc3)cc12 | i | i | nt | i | ?
SMILES | LASV entry inh | HCMV inh | HCV inhibitor | FMDV inh | Marburg entry inh
O=C(NCc1cccc(Cl)c1)c1cnc(N2CCOCC2)c2ccccc12 | i | i | nt | i | nt
Cc1ccc(-c2ccc([C@@H]3[C@@H](CO)N4C(=O)CN(C(=O)c5ccncc5)C[C@H]34)cc2)cc1 | nt | i | nt | nt | nt
Cc1cc(C)nc(NCc2ccc(Cl)cc2)n1 | ? | i | i | i | ?
Cc1nc(S(=O)(=O)Cc2ccc(Cl)cc2)nc2c1CCC2 | i | ? | i | i | i
COc1ccc(Br)cc1CN1CCN(Cc2c[nH]c3ccccc23)CC1 | ? | -100 | ? | i | ?
COc1ccc(-n2c(-c3ccccc3)c[n+]3c2CCC3)cc1 | ? | -78.0 | 10µM | ? | ?
CC(C)n1cc(-c2nc(C(=O)NN)cs2)c(=O)n(Cc2ccccc2)c1=O | i | -68.0 | ? | i | i
Cc1ccccc1N1CC(C(=O)N2CCc3ccccc32)CC1=O (stereo not given) | i | i | i | i | i
Cc1cc(Cl)ccc1NC(=O)/C=N/O | nt | i | i | i | nt
Cc1nnc(SCC(=O)Nc2cc(C(C)(C)C)nn2-c2ccccc2)s1 | i | ? | i | i | i
O=C(Cc1ccc(Cl)c(Cl)c1)N1CCCCC1CN1CCCC1 (stereo not given) | ? | nt | nt | i | 8.9µM
